From PubChem BioAssay AID1246 (Columbia University Molecular Screening Center, 2008)
The campaign covered roughly 120,000 compounds. About 840 (0.7%) were called active.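 How the source made its calls: active means inhibition above the batch mean plus 3 SD, and confirmed as a hit on visual image review (cut at about 43% in these data); inconclusive means passes the inhibition cutoff but fails visual image review; inactive means the rest.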 What follows is part of a selection rich in actives, with near analogues and random picks from the rest.

experiment: E-selectin induction blockers in HUVEC – imaging, immunofluorescence, high content, primary screen (AID 1246); settings: HUVEC TNFa-induced E-selectin immunofluorescence, at 2 µM, stronger effect = higher value;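 further: 0% = TNF-stimulated DMSO wells and 100% = unstimulated control wells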

Structure (SMILES) | inhibition
O=C(O)/C=C/c1ccc(OCCCF)cc1 | -53.3% (inactive)
CC(=O)NCCn1c(SCC(=O)Nc2ccc(C)cc2)nc2ccccc2c1=O | -10.7% (inactive)
CCOC(=O)N1CCN(C(=O)CSc2nc(C)nc3c2c(=O)n(C)c(=O)n3C)CC1 | -25% (inactive)
CC12CCC(C(=O)N(NC(=O)c3ccccc3O)C1=O)C2(C)C (stereo not drawn) | -1.25% (inactive)
CCC(=O)Nc1cccc(NC(=O)CSc2nnc(-c3ccc(NS(C)(=O)=O)cc3)n2C)c1 | 64.3% (active)
CCC(C)(C)NC(=O)CN(C(=O)C(=O)Nc1ccc2c(c1)OCCO2)C(C)(C)CC | -8.58% (inactive)
Cc1ccc2c(Cl)c(C(=O)Nc3nn[nH]n3)sc2c1 | 13% (inactive)
CC(Sc1nnc2c(n1)C1CCC2(C)C1(C)C)C(=O)Nc1ccccc1 (stereo not drawn) | 70.7% (active)
O=C1CCC(=O)N1c1ccc(NCCc2ccccc2F)c([N+](=O)[O-])c1 | -8.93% (inactive)
COCCNC(=O)/C(C#N)=C/c1nc(N(C)C)n(-c2ccc(F)cc2)c1Cl | 6.3% (inactive)
O=S(=O)(NCCNS(=O)(=O)c1ccccc1)c1ccccc1 | -9.47% (inactive)
COc1ccc(-c2cc(C(F)(F)F)nc(NCc3cccnc3)n2)cc1 | 6.81% (inactive)
CCOC(=O)Nc1ccccc1N1C(=O)c2ccccc2C1=O | -7.24% (inactive)
CCCS(=O)(=O)N1CCC(CCOc2ccccc2)(C(=O)OCC)CC1 | -12.3% (inactive)
Brc1cc(/C=N/n2cnnc2)oc1Br | -13.4% (inactive)
Cn1cc(-c2ccccc2)cc(C#N)c1=O | 3.87% (inactive)
COCc1cc(C(C)=O)ccc1OC | -4.6% (inactive)
CSc1ncccc1C(=O)N1CCCC(CCC(=O)NCc2ccccc2F)C1 (stereo not drawn) | -22.4% (inactive)
O=S(=O)(/N=C(/Nc1ccccn1)c1ccccc1)c1ccc(Cl)cc1 | -19.7% (inactive)
COc1ccccc1CCNC(=O)CSc1nnc2ccc(-c3cccnc3)nn12 | 23.9% (inactive)
C=CCN(CC=C)C(=O)COC(=O)c1n[nH]c2ccccc12 | -73.3% (inactive)

Structure (SMILES) | inhibition
Cc1cccc(C)c1NC(=O)C1CCCN1C(=O)OC(C)(C)C (stereo not drawn) | -33.1% (inactive)
O=C(c1c(Cl)nc2sccn12)N1CCCc2ccccc21 | 79% (active)
O=C(O)CCn1c(SCc2cc(=O)n3ccccc3n2)nc2ccsc2c1=O | 7.79% (inactive)
CCOC(=O)N1CCN(CCC(=O)Nc2cc(OC)ccc2OC)CC1 | -40.9% (inactive)
CCc1ccccc1NC(=S)N(CCN1CCCCCC1)Cc1ccco1 | -12.7% (inactive)
COc1cccc(OCC(=O)NNC(=O)c2cnccn2)c1 | -0.48% (inactive)
N/C(Cc1ccc([N+](=O)[O-])cc1)=N\OC(=O)COc1ccc2ccccc2c1 | 62.5% (active)
O=C(CCC(=O)Nc1ccccc1)N/N=C/c1ccccc1F | -1.59% (inactive)
Cn1c(SCC(=O)Nc2cccc(NC(=O)c3cccs3)c2)nnc1-c1ccncc1 | 26.7% (inactive)
CCN(CC)CCNC(=O)c1ccc(NC(=O)c2c(F)cccc2Cl)cc1 | -1.94% (inactive)
Fc1ccccc1Cn1cnc(NC(=S)NCCc2ccccc2)n1 | -14.1% (inactive)
COc1ccc(-n2nnnc2SCc2nc(N)nc(N3CCOCC3)n2)cc1 | 61.2% (active)
CC(=O)c1ccc(-c2nnc(CCC(=O)N(C)Cc3cnc4ccccn34)o2)s1 | 4.22% (inactive)
CCOC(=O)N1CCC(=NNC(N)=O)CC1 | -34.9% (inactive)
COc1ccc(NC(=O)c2c(C)oc3c2CCCC3)cc1 | 60.9% (active)
COCCNC(=O)CN(C(=O)CCC(=O)Nc1cc(C)on1)c1ccc(C)cc1C | -15.2% (inactive)
CN1CCC(OC(=O)COc2ccc(Cl)cc2Cl)CC1 | 12.5% (inactive)
CCOC(=O)c1nc(C)n(-c2ccc(Cl)cc2Cl)n1 | -32.4% (inactive)
O=S(=O)(c1ccc2c(c1)OCCO2)N1CCc2ccccc21 | 27.9% (inactive)
O=C(O)c1ccc(NC(=O)c2cccs2)cc1 | -5.04% (inactive)
COCCN(C(=O)CCC(=O)Nc1nccs1)C(C(=O)NC(C)(C)C)c1ccc(Cl)cc1 (stereo not drawn) | 19.2% (inactive)

Structure (SMILES) | inhibition
O=C(CCSc1ccccc1)N1CCN(c2ccccc2F)CC1 | -7.82% (inactive)
COc1ccc(-c2[nH]ncc2CN(C)Cc2cccnc2)c(F)c1 | -5.34% (inactive)
Cc1ccc(CSc2nc3[nH]ncc3c(=O)[nH]2)cc1 | 16% (inactive)
O=C1/C(=C\c2ccccc2Cl)SC(=S)N1CCC(=O)N1CCCc2ccccc21 | -3.4% (inactive)
COc1ccc(-c2nnn(Cc3nc(N)nc(N4CCCCC4)n3)n2)cc1 | -40.4% (inactive)
Nc1ccc(S(=O)(=O)Nc2nccc(/C=C/c3ccc(Br)s3)n2)cc1 | 11.1% (inactive)
CCn1c(SC)nc(O)c(C(c2ccc(OC)c(O)c2)c2c(O)nc(SC)n(CC)c2=O)c1=O | -24.8% (inactive)
CSc1nc2nc(-c3cccc(C(F)(F)F)c3)ccn2n1 | -26.4% (inactive)
CCCNc1ncnc2sc(C)c(C)c12 | 99.7% (active)
CCCCSc1nnc(-c2ccc(NC(=O)CC)cc2)n1C | 1.71% (inactive)
Cc1ccc(C)c(Cn2cnc3c(oc4ccccc43)c2=O)c1 | -10.7% (inactive)
O=C1CCCc2c1[nH]c1ccc(Br)cc21 | 71.4% (active)
CC(=O)Nc1ccc(C(=O)OCC(=O)Nc2ccc([N+](=O)[O-])cc2C(F)(F)F)cc1 | -7.06% (inactive)
CCC(C)NC(=O)/C=C/c1ccc(S(=O)(=O)NCc2ccco2)cc1 (stereo not drawn) | 1.55% (inactive)
Cc1cc(N2CCN(C)CC2)nc2ccc(NC(=S)N3CCOCC3)cc12 | 19.6% (inactive)
Cn1nc(-c2ccccc2)c(CO)c1Sc1ccccc1 | -21.3% (inactive)
O=C(Cc1cccs1)Nc1nnc(SCc2ccc(F)cc2)s1 | -12.5% (inactive)
Cc1cc(C)n(Cc2cnc(N3CCOCC3)s2)n1 | 1.48% (inactive)
COc1ccc(-c2nc3cnccn3c2NC(C)(C)CC(C)(C)C)cc1O | 78.6% (active)
O=C(CCCN1C(=O)c2cccc3cccc(c23)C1=O)N1CCN(Cc2ccc3c(c2)OCO3)CC1 | -25.6% (inactive)
CC(=O)c1ccc(N=C2SCCCN2C(=O)C2CCCCC2)cc1 | 7.89% (inactive)
